According to PubChem BioAssay AID778 (Sanford-Burnham Center for Chemical Genomics, 2007):
The whole screen tested about 96,000 compounds, of which about 20,000 (21%) were called active. The list is a sample of the results. A number with no mark means an inactive call.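 How the source made its calls: active means CYP2C19 inhibition above a set limit at 5 µM in the primary screen (cut at about 50% in these data); inactive means the rest.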

Target: Cytochrome P450 2C19 (Homo sapiens) (UniProt P33261)
Sequence (P33261 whole entry, looked up): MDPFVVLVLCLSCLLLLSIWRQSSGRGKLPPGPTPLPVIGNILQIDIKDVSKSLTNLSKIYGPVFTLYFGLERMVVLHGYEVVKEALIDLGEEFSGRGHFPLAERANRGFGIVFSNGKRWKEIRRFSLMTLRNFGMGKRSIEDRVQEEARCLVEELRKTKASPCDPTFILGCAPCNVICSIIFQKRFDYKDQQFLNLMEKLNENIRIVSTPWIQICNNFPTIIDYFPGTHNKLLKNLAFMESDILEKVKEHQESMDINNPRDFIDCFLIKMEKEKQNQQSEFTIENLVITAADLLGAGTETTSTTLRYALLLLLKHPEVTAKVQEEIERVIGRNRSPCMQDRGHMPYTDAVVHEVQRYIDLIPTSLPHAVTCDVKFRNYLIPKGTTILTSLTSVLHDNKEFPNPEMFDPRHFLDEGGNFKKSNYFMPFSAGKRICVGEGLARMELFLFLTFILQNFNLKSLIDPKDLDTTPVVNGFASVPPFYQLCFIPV
Assay: blockers of cytochrome P450 2C19 activity – biochemical, luminescence, ADME assay, primary screen (AID 778);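 further: plate controls were negative control wells for no effect and 2.5 mM tranylcypromine positive control for full effect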
Details: CYP2C19 Supersomes, luciferin-H EGE luminescence, 30 min; at 5 µM; hits give high values

SMILES	inhibition
NC(=O)c1nsc(C(=O)N(CC(=O)NCc2ccc(F)cc2)Cc2ccco2)c1N	21.3%
CC(C)c1nc2ccc(C(=O)O)cc2[nH]1	12.1%
Cc1cc(C)c(C#N)c(SCc2ccccc2C(=O)O)n1	-6%
OC(C#CCN1CCOCC1)(c1ccccc1)C1CCCCC1 (stereo not drawn)	36.7%
CC(=O)Cc1nsc(NC(=O)c2csc3c2CCCC3)n1	42.6%
CCCCOc1ccc(CSC(=N)N)cc1[N+](=O)[O-]	16.6%
O=C(CNC(=O)OCc1ccccc1)Oc1cc2oc(=O)cc(-c3ccccc3)c2cc1Cl	27.8%
O=c1c(-c2ccccc2)coc2c(CN3CCOCC3)c(O)ccc12	10.1%
CSCCC(C(=O)NC1=NCCS1)N1C(=O)c2ccccc2C1=O (stereo not drawn)	17.5%
O=C(Nc1cccc2ccccc12)c1onc2c1CCCC2	7.1%
c1ccc(CC2CCN(c3nc4ccccc4n4cnnc34)CC2)cc1	-7.7%
CCn1nnc(NC(=O)c2c(OC)cccc2OC)n1	-17.4%
CCc1ccc2nc3sc(C(=O)Nc4nnc(CC)s4)c(N)c3cc2c1	39.6%
CCOC(=O)CSc1nnc(CNc2nc(-c3ccccc3)cs2)n1C	35%
Cn1cc(CCC(=O)NCc2ccc3c(c2)OCO3)c2ccccc21	93.8% (active)
COc1cc(CNCc2cccs2)cc(Br)c1OC	68.5% (active)
Cc1cc(N/C=C\C(=O)c2ccc(Cl)c(Cl)c2)no1	40.4%
CCOC(=O)CN1CC23C=CC(O2)C(C(=O)Nc2ccc(F)cc2)C3C1=O (stereo not drawn)	40.7%
O=C(Nc1ncccn1)c1cccs1	-3.9%
COCCNC(=O)CN(C(=O)CCC(=O)Nc1cc(C)on1)c1ccc(C)cc1C	11.8%
CCNS(=O)(=O)c1ccc(NC(=O)Nc2cccc(OC)c2)cc1	25.1%

SMILES	inhibition
CCC(C)NC(=O)N[C@@H](CCSC)C(=O)O (stereo partly drawn)	-1.9%
Cc1cccn2c(=O)c3cc(C#N)c(=O)n(CCCN4CCOCC4)c3nc12	61.4% (active)
COCCCNC(=O)CN1CCN(Cc2ccccc2Cl)C1=O	-10.8%
CCn1c(NC(=O)c2ccccc2)c(-c2cccs2)c(=O)c2ccccc21	-4.5%
CCN(CC)S(=O)(=O)c1ccc2[nH]cc(C(=O)NCCc3ccccc3)c(=O)c2c1	4.6%
COc1ccc(Nc2oc(-c3ccccc3Cl)nc2C#N)cc1	1.2%
Cc1nn(Cc2ccc(F)cc2)c(C)c1NC(=O)c1noc2c1CCc1ccccc1-2	1%
CNC(=O)c1nnc(Cc2ccc(Cl)cc2)o1	45.2%
CC1(C)CC(=O)C2=C(C1)NCN(CCCN1CCOCC1)C2	-0.8%
COc1ccc(OCC(=O)NCCc2ccc(S(N)(=O)=O)cc2)cc1	19.4%
O=C(NCCCCCCNC(=O)NCc1ccco1)NCc1ccco1	-12.7%
CC1(C)N=C(c2ccccn2)C(C)(C)N1O	29.9%
CCOC(=O)c1ccn(-c2nc(-c3ccco3)cc(C(F)(F)F)n2)n1	9.7%
COCCCNC(=O)Cn1cc(C(=O)C2CC2)c2ccccc21	32.1%
O=C1Nc2c(Br)cc(Br)cc2C1(O)N1CCOCC1 (stereo not drawn)	41.6%
O=C1CC(c2cccc(Br)c2)C2=C(CCCC2=O)N1 (stereo not drawn)	11.9%
Cc1c(C(=O)OCC(=O)N(CCC#N)c2ccccc2)oc2c1ccc1ccccc12	18.2%
c1ccc2cc(OCCN3CCCC3)ccc2c1	4.2%
Cc1cccc(NC(=O)CSc2nc3c(c(=O)[nH]2)CCCC3)c1C	17.6%
Cc1ccc(Cn2ccc(NC(=O)c3cc(C(C)C)on3)n2)cc1	97.2% (active)
COc1ccc(NCc2nnc(SCc3ccccc3)n2-c2ccc(OC)cc2)cc1	85.8% (active)

SMILES	inhibition
CC(C)(C)NS(=O)(=O)c1ccc(NC(=O)NC2CCCCC2)cc1	8%
Cn1cc(S(=O)(=O)N2CCC(Cc3ccccc3)CC2)c(=O)n(C)c1=O	69.7% (active)
Cc1ccc(S(=O)(=O)N2CCN(S(=O)(=O)N3CCOCC3)CC2)cc1	7.3%
Clc1ccc(Cl)c(Oc2ccc(Oc3nc(Cl)ccc3Cl)cc2)n1	-4.8%
CCOc1ccc(C(=O)NC2CCN(S(=O)(=O)CC)CC2)cc1	9.1%
CCOC(=O)C1=C(C)N=c2s/c(=C\C(=O)OC)c(=O)n2C1c1ccc(OC)cc1 (stereo not drawn)	67.5% (active)
CCN(CC)S(=O)(=O)c1ccc(N(C)Cc2ccc(C(F)(F)F)cc2)nc1	85.1% (active)
N=C(N)SCc1cccc2ccccc12	-3.6%
Cc1nonc1OCCn1nnnc1N	4%
COC(=O)c1sc(=S)n(-c2ccc(Cl)cc2)c1C	62.9% (active)
Cn1nc([N+](=O)[O-])nc1Sc1ccc(C(C)(C)C)cc1	97.1% (active)
Cc1ccc(OCC(=O)N/N=C/c2ccncc2)cc1	96.3% (active)
CC1CC(C)CN(CC(=O)Nc2ccc(S(N)(=O)=O)cc2)C1 (stereo not drawn)	4.7%
Cc1ccc(C)c(NC(=O)C2CCCN2C(=O)OC(C)(C)C)c1 (stereo not drawn)	11.7%
Cc1nc(C)c(C(=O)Nc2ccc(C)c(F)c2)o1	-9%
O=C(Nc1nncs1)c1ccccc1NS(=O)(=O)c1cccs1	46.2%
CC(NC(=O)c1ccc(Cl)cc1)C(=O)N1CCCCC1 (stereo not drawn)	77.5% (active)
C/C(=C(\C#N)C(=O)NCCCN1CCOCC1)N(C)C	-11.3%
Cc1cc(S(=O)(=O)NC2CCCCC2)ccc1OCC(=O)NCc1cccnc1	20.8%
Cc1cccc(CSc2nnc(NC(=O)CSc3nnc(C)s3)s2)c1	20.2%
COC(=O)COc1ccc(S(=O)(=O)Nc2ccc(NC(C)=O)cc2)cc1	69.1% (active)
